Out of some 2,000 compounds screened, about 250 (12%) were called active. Rule as the data show it: active = hERG blockade below about -20% or above about 20%; inactive = in between. Many of the other results were omitted from the sample, so actives are more common in it than they were.
These molecules were tested against Voltage-gated inwardly rectifying potassium channel KCNH2 (Homo sapiens) (UniProt Q12809) (assay: KCNH2 potassium channel function modulators, cell-based (AID 376;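 also: 0% = buffer alone and 100% = reference blocker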)). Conditions: hERG-expressing cells, channel activity single-concentration screen; concentration not given here.
Sequence of Voltage-gated inwardly rectifying potassium channel KCNH2 (Homo sapiens) (Q12809 whole entry, looked up): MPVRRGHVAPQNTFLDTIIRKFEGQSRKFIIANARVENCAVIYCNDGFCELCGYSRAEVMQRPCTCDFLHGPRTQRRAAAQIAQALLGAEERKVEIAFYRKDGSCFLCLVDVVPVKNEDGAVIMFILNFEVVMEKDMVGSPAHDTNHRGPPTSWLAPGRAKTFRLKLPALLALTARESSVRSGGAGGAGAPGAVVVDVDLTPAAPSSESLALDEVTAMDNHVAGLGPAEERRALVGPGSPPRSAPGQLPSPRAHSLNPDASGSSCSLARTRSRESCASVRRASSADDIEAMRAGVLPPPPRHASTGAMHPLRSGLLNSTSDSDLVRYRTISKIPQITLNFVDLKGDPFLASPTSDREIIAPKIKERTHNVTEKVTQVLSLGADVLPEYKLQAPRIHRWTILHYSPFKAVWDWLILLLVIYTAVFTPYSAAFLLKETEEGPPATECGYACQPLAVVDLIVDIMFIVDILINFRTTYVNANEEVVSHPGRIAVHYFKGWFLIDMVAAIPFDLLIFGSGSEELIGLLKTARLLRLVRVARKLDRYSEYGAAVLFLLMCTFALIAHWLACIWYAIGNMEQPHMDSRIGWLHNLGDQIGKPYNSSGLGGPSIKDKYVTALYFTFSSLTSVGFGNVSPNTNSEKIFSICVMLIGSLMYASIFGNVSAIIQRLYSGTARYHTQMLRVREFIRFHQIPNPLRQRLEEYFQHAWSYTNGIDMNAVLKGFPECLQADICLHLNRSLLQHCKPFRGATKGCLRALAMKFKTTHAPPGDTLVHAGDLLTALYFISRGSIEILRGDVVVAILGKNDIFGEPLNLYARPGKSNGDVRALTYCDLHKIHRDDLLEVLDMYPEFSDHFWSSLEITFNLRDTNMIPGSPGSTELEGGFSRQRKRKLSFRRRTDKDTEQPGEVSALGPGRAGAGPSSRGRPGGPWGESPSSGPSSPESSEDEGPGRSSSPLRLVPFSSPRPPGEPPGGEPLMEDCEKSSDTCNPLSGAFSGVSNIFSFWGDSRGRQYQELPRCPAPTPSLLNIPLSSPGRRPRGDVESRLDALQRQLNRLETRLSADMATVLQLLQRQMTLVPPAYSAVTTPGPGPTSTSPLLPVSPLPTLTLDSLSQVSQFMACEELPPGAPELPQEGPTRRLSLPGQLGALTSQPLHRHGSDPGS

Row | Structure (SMILES) | hERG blockade
1 | Nc1nc2c(ncn2C2OC(CO)C(O)C2O)c(=[SH+])[nH]1.O=[N+]([O-])c1ccc(O)[c]([Hg])c1 (configuration not stated) | 5.92% (inactive)
2 | CC(c1ccccc1)N1CCN(C(C)c2ccccc2)CC1 (configuration not stated) | 2.64% (inactive)
3 | CS(=O)(=O)OC1CN2CCC1CC2 (configuration not stated) | -24.5% (active)
4 | Cc1ccc(S(=O)ON2CCC(C(=O)O)(c3ccccc3)CC2)cc1 (configuration not stated) | 4.76% (inactive)
5 | CSc1ccc2c(c1)c(CCN)c(C)n2Cc1ccccc1Cl | 102% (active)
6 | NC(CCP(=O)(O)O)C(=O)O (configuration not stated) | 5.51% (inactive)
7 | Oc1ccc(CCNCc2cc3c(cc2Br)OCO3)cc1 | -0.605% (inactive)
8 | CS(=N)(=O)CCC(N)P(=O)(O)O (configuration not stated) | -8.23% (inactive)
9 | COc1cc2c(cc1OC)C13CC[N+]4(C)CC5=CCOC6CC(=O)N2C1C6C5CC34O (configuration not stated) | 0.126% (inactive)
10 | Nc1nc(N)c(N=Nc2ccc([As](=O)(O)O)c(O)c2)c(N)n1 | -5.01% (inactive)
11 | COc1cc2c(cc1OC)C13CCN4CC5=CCOC(CC(=O)O)C(C5CC41)C3N2 (configuration not stated) | 2.07% (inactive)
12 | N=C(N)n1cc(C=NN=C(N)N)cn1 | 47.3% (active)
13 | CN1CC(C(=O)NC2(C)OC3(O)C4CCCN4C(=O)C(Cc4ccccc4)N3C2=O)C=C2c3cccc4[nH]cc(c34)CC21 (configuration not stated) | 6.97% (inactive)
14 | c1cncc(CNCCN2CCNCC2)c1 | -8.8% (inactive)
15 | O=C(O)C1[O][Sb][O]C(C(=O)O)C1O (configuration not stated) | -9.98% (inactive)
16 | NC1(P(=O)(O)O)CCCCC1 | -4.89% (inactive)
17 | NC(CP(=O)(O)O)C(=O)O (configuration not stated) | 0.269% (inactive)
18 | COc1ccc(CC2C(=O)NC(C)C(=O)N(C)C3C(=O)N(C)C(Cc4ccc(O)c(c4)Oc4ccc(cc4)C3O)C(=O)NC(C)C(=O)NC(C)C(=O)N2C)cc1 (configuration not stated) | 6.31% (inactive)
19 | COC([CH2][Hg][n]1cnc2c1c(=O)n(C)c(=O)n2C)CN1C(=O)c2ccccc2S1(=O)=O (configuration not stated) | -10.9% (inactive)
20 | O=P(O)(OP(=O)(O)c1ccccc1)c1ccccc1 (tested in a mixture with another compound) | -3.18% (inactive)
21 | NCCc1ccc(S(=O)(=O)O)cc1[N+](=O)[O-] | 2.55% (inactive)

Row | Structure (SMILES) | hERG blockade
22 | COc1cc2cc(c1Cl)N(C)C(=O)CC(OC(=O)C(C)C)C1(C)OC1C(C)C1CC(O)(NC(=O)O1)C(OC)C=CC=C(C)C2 (configuration not stated) | 33% (active)
23 | CC1=NN(c2ccccc2)C(=O)C1N=Nc1ccc([As](=O)(O)O)c(O)c1 (configuration not stated) | 32.9% (active)
24 | Cc1ccc(S(=O)(=O)OC2CN3CCC2CC3)cc1 (configuration not stated) | 2.18% (inactive)
25 | CCCOC(=O)C1C2CCC(O2)C1C(=O)O (configuration not stated) | 8.66% (inactive)
26 | CC(O)CN(CCN(CC(C)O)CC(C)O)CC(C)O.O=[N+]([O-])[O-].[Cu+2] (configuration not stated) | 13.4% (inactive)
27 | CC12CCC(CN(CCC[N+](C)(C)C)C1)C2(C)C (configuration not stated) | 4.55% (inactive)
28 | CCNC(C)(C)C(SS)c1ccc(Br)cc1 (configuration not stated) | -7.7% (inactive)
29 | COC(=O)C1C(=O)C(C(=O)OC)C2CCC1N2C (configuration not stated) | -6.77% (inactive)
30 | COC(=O)c1c(C)ccc2c(O)c3c(cc12)C(=O)c1c2c(cc(O)c1C3=O)C1(C)OC(C)(O2)C(O)C(N(C)C)C1O (configuration not stated) | 18.8% (inactive)
31 | O=C(Nc1cc[c]([Sb](=[O])([OH])[OH])cc1)c1ccccc1 | 5.03% (inactive)
32 | O=[As](O)(O)c1ccc(Cc2ccc([As](=O)(O)O)cc2)cc1 | -1.48% (inactive)
33 | COc1cc2c(cc1O)CC1c3c(cc(O)c(OC)c3-2)CCN1C (configuration not stated) | 4.49% (inactive)
34 | NCCc1c[nH]c2ccc(OC(=O)C(=O)O)cc12 | -28.9% (active)
35 | CC(C)CCC1(CCN)C(=O)NC(=O)NC1=O | -21.5% (active)
36 | CCSCCC(N)C(=O)O (configuration not stated) | -2.21% (inactive)
37 | CCC1CN2CCc3cc(OC)c(OC)cc3C2CC1CC1NCCc2c1[nH]c1ccc(O)cc21 (configuration not stated) | 35.8% (active)
38 | O=C(CC(c1ccccc1)c1c(O)c2ccccc2oc1=O)c1ccccc1 (configuration not stated) | 22.2% (active)
39 | NC(Cc1c[nH]c2cc([N+](=O)[O-])ccc12)C(=O)O (configuration not stated) | -0.372% (inactive)
40 | O=C(O)C[O][Sb][O]CC(=O)O | 2.23% (inactive)
41 | CC1(C)CC(=N[N-]C(N)=[SH+])CC(C)(C)N1.CC1(C)CC(=N[N-]C(N)=[SH+])CC(C)(C)N1.[Ni] | -0.871% (inactive)
42 | NC(CCl)=NC1CN2CCC1CC2 (configuration not stated) | -4.96% (inactive)

Row | Structure (SMILES) | hERG blockade
43 | C[n+]1c(C=Cc2ccc(O)c3ncccc23)[se]c2ccccc21 | 24% (active)
44 | CCNCCC1(CC)C(=O)NC(=O)NC1=O | -21.7% (active)
45 | COc1cc2ccccc2c2cc([N+](=O)[O-])oc12 | 15.9% (inactive)
46 | Nc1ccccc1O.O.O=C(O)C1[O][Sb][O]C1C(=O)O (configuration not stated) | 16.3% (inactive)
47 | c1ccc2c(c1)Sc1ccccc1N2CC1CN2CCC1CC2 (configuration not stated) | 69.3% (active)
48 | CC1CCC2N(C1)CC1C3(O)CC45OC6(O)C(O)CCC4(C)C6CCC5C3(O)CC(O)C1(O)C2(C)O (configuration not stated) | 12.9% (inactive)
49 | Nc1cc[c]([Hg])cc1.Nc1nc2c(ncn2C2OC(CO)C(O)C2O)c(=[SH+])[nH]1 (configuration not stated) | 2% (inactive)
50 | Cc1cc[c]([Sb]2[O]C(CO)C(C(O)C(O)C(=O)O)[O]2)cc1 (configuration not stated) | -4.77% (inactive)
51 | COc1cccc2c1C(=O)c1c(O)c3c(c(O)c1C2=O)CC(O)(C(C)=NO)CC3OC1CC(N)C(O)C(C)O1 (configuration not stated) | 36.3% (active)
52 | O=C(O)CNC(=O)c1ccc([As](=O)(O)O)cc1 | -21.5% (active)
53 | O=[As](O)(O)c1ccc2nc3cc([As](=O)(O)O)ccc3nc2c1 | 6.6% (inactive)
54 | CC1=NN(c2ccc(S(=O)(=O)O)cc2C)C(=[OH+])C1N=Nc1cc(S(=O)(=O)[O-])ccc1C(=O)O.[Cr].[OH-] (configuration not stated) | -5.52% (inactive)
55 | CC1OC(OC2CC(O)C3(CO)C4C(O)CC5(C)C(C6=CC(=O)OC6)CCC5(O)C4CCC3(O)C2)C(O)C(O)C1O (configuration not stated) | 2.43% (inactive)
56 | CC(Br)(C(=O)O)C(Br)C(=O)O (configuration not stated) | 11.1% (inactive)
57 | CC1CCC2(O)C3(C)CC4(O)OC2(C1O)C1(O)C3(O)C(OC(=O)c2ccc[nH]2)C(O)(C(C)C)C41C (configuration not stated) | 2.45% (inactive)
58 | C[As+](C)(c1ccc(Br)c([N+](=O)[O-])c1)c1ccc(Br)c([N+](=O)[O-])c1.O=[N+]([O-])[O-] | 13.6% (inactive)
59 | OC(CN1CC1)C(O)CN1CC1 (configuration not stated) | 3.04% (inactive)
60 | CC(=O)OC1CCC2(C)C(CCC3C2CC(=O)C2(C)C3CC(N3CC3)C2C(C)=O)C1 (configuration not stated) | 2.23% (inactive)
61 | c1ccc(C[N+]23CN4CN(CN(C4)C2)C3)cc1 | -14.9% (inactive)
62 | O=C(O)CNCP(=O)(O)O | -1.2% (inactive)

Reference: PubChem BioAssay AID376 (PDSP, 2006)
